Compound activity as filed in PubChem BioAssay.
Most compounds without a hit are left out; they make up all but 3.7% or so of the library.
Anthrax LF inh2: Bacillus anthracis LF protease inhibitors, primary screen, biochemical, multiplex microsphere, MLPCN library | inhibition, % at 10 µM | 360,000 compounds, 0.12% hits | multiplex microsphere protease cleavage assay | Lethal factor (Bacillus anthracis), P15917
Target sequence (P15917 whole entry, looked up): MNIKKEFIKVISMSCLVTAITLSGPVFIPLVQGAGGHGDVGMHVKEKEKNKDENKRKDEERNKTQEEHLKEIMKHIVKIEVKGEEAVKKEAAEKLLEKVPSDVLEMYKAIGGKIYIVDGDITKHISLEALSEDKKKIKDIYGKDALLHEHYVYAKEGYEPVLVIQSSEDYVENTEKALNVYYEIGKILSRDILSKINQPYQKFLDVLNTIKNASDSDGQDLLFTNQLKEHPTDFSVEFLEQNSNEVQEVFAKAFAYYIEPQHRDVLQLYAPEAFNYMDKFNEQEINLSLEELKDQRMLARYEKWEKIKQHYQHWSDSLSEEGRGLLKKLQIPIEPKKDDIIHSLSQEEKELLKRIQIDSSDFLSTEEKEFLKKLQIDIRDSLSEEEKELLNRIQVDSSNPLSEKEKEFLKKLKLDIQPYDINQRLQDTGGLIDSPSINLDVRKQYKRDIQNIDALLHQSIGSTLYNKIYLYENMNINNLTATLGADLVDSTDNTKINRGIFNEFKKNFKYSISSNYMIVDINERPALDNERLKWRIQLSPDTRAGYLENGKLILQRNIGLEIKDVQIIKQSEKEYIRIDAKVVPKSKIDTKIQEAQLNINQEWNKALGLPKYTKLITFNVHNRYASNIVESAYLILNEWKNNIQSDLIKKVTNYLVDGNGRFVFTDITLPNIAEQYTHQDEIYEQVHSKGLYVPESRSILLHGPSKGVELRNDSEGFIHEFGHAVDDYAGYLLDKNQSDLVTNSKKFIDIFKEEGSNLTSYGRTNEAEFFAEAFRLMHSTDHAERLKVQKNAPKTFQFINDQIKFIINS
BoNT-A LC inh2: BoNT/A light chain protease inhibitors, primary screen, biochemical, flow cytometry, MLPCN library. inhibition, % at 10 µM. AID 588499, 2011. multiplex microsphere protease substrate cleavage. 360,000 compounds, 0.17% hits
BJeLR lethal: MLPCN primary cell-based screen for lethality selective to Ras in HRASV12 cells | inhibition, % (no concentration beside the values) | BJeLR (HRASV12) viability, CellTiter-Glo ATP luminescence, 48 h | 300,000 compounds, 0.17% hits; in the data active means inhibition above about 50%; inconclusive means no clear call, values can overlap the other calls
Vc quorum ag: inducers of Vibrio cholerae quorum light production without autoinducers, primary screen, BH1578 luxS cqsA deficient, single point; V. cholerae BH1578 lux reporter, luminescence, 6 h; activation, % at 18.7 µM; 350,000 compounds, 0.16% hits; in the data active means activation mostly above about 9.7%, no sharp cut-off; inconclusive means no clear call, values can overlap the other calls; inactive means mostly below about 3.7%
BoNT-F LC inh: BoNT/F light chain protease inhibitors, primary screen, biochemical, flow cytometry, MLPCN library; Botulinum neurotoxin type F light chain protease (Clostridium botulinum); Multiplex microsphere protease cleavage assay; inhibition, % at 10 µM; 360,000 compounds, 0.22% hits; AID 588497, 2011; in the data active means inhibition above about 35%, passing the limit was not always enough; inconclusive means no clear call, values can overlap the other calls
Bead autofluor: counter-screen for toxin protease inhibitors: compound fluorescence. 360,000 compounds, 3.1% hits. fluorescence intensity (concentration not given with the values). compound autofluorescence counterscreen, microsphere flow cytometry; hits give high values; in the data active means fluorescence intensity above about 16000; inconclusive means no clear call, values can overlap the other calls
A number is an active result; - = inactive; ? = inconclusive; . = no result shown. Unless noted, no stated cut-off is given here; in the data, active means inhibition above about 30%; inconclusive means no clear call, values can overlap the other calls; inactive means below that.

SMILES	Anthrax LF inh2	BoNT-A LC inh2	BJeLR lethal	Vc quorum ag	BoNT-F LC inh	Bead autofluor
COc1ccc(Cc2nc3ccc(S(=O)(=O)N4CCOCC4)cc3[nH]2)cc1OC	-	-	-	-	-	24349
CN1CC(c2ccc(C#N)cc2)C2(COc3ccccc3C2=O)C12C(=O)Nc1ccccc12 (stereo not drawn)	-	-	-	-	-	19424
Cc1ccc(S(=O)(=O)N2CCN(S(=O)(=O)c3ccccc3)C2)cc1	-	-	-	-	-	21096
COc1cccc(/C=C2/CCC(CN(C)C)C2=O)c1 (stereo not drawn)	-	-	.	-	-	-
CCCn1c(=S)[nH]c2cc(C(=O)NCC3CCCO3)ccc2c1=O (stereo not drawn)	-	-	-	-	-	-
O=C(NC(Sc1ccc(Cl)cc1)C(=O)O)c1ccccc1 (stereo not drawn)	-	-	.	-	-	-
O=C(Nc1cccnc1)c1noc2c1CCCC2	-	-	-	-	-	26961
N#Cc1ccc2ccn(CC(=O)NCc3ccccc3)c2c1	-	-	-	-	-	-
Cc1ccccc1OCC(=O)Nc1cccc(C(=O)O)c1	-	-	-	.	-	-
O=C(NCc1cccc(C(F)(F)F)c1)c1ccc2sc([C@H]3C[C@H](O)[C@@H](CO)O3)nc2c1	-	-	.	-	-	-
CN1CCN(C(=O)Nc2cccc3ccccc23)CC1	-	-	.	-	-	18834
CN(c1ccc(C(=O)N2CCN(Cc3ccc4c(c3)OCO4)CC2)cc1)S(=O)(=O)c1ccccc1	-	-	-	-	-	23288
O=C(CCc1nc(-c2ccc(Cl)cc2)no1)NC1CCCCC1	-	-	-	-	-	-
O=C(c1[nH]c(C(F)(F)F)nc1-c1ccccc1)N1CCc2c([nH]c3ccccc23)C1	-	-	.	.	-	-
Cc1[nH]ccc2cc3nc4ccccc4c3cc12	-	-	.	-	-	-
Cc1ccc(Sc2ccc(NC(=O)c3ccc(S(C)(=O)=O)cc3Cl)cc2)cc1	-	?	-	-	-	21237
O=C(NCC1CCCCC1)c1csc([C@@H]2O[C@H](CO)[C@H](O)[C@H](O)[C@H]2O)n1	-	-	.	-	-	-
CCOC(=O)Cn1c(=O)oc2cc(S(=O)(=O)Nc3cc(Cl)ccc3OC)ccc21	-	-	-	.	-	-
COC(=O)[C@H]1C[C@H](OC(=O)NCc2ccccc2F)[C@@]2(O)CN(S(=O)(=O)c3ccc(C)cc3)CC2[C@H]1C(=O)OC (stereo partly drawn)	-	-	.	-	-	-
CC(C)NC1(C#N)CCN(Cc2ccccc2)CC1	-	-	.	-	-	-
C[C@@H]1ON(C)[C@H]2C[C@H]3c4[nH]c5ccc(-c6ccc7c(c6)OCO7)cc5c4CCN3C[C@@H]12	-	-	.	-	-	-
CCOC(=O)Cn1c(=O)oc2cc(S(=O)(=O)N(CCN(C)C)Cc3ccccc3)ccc21	-	-	-	-	-	23509
COc1ccc(/C=C/c2cc(-c3ccc(C)cc3)o[n+]2C)cc1	-	-	63	-	-	-
Clc1ccccc1CSc1ncn(-c2ccccc2)n1	-	-	-	-	-	21905
O=C(Cn1[nH]c(=O)c2ccccc2c1=O)NC1CCN(Cc2ccccc2)CC1	-	-	.	-	-	23670
SMILES	Anthrax LF inh2	BoNT-A LC inh2	BJeLR lethal	Vc quorum ag	BoNT-F LC inh	Bead autofluor
O=C(Nc1ccccc1)OC[C@@H]1C=CS(=O)(=O)N1Cc1ccc(Br)cc1	-	-	.	.	-	-
O=C(OCCN1CCCCC1)c1ccc(O)cc1	-	-	-	-	-	21154
NC(=S)c1cn(C2OC(CO)C(O)C2O)c2ncnc(N)c12 (stereo not drawn)	-	-	62	-	-	-
Cc1ccccc1Nc1nn2c(=O)c3ccccc3nc2s1	-	-	-	-	-	23125
O=C(O)C1C(c2ccccc2)C(C(=O)OCCCO)C1c1ccccc1 (stereo not drawn)	-	-	-	-	-	22890
COCCn1cc(C(=S)N2CCOCC2)c2ccccc21	-	-	-	-	-	22910
Cc1ccc(S(=O)(=O)N2CC(C)N(C(=O)N3CCOCC3)C2)cc1 (stereo not drawn)	-	-	-	-	-	-
CCN(CC)CCCNC(=O)c1ccc(OCC(=O)Nc2ccccc2C(F)(F)F)c(OC)c1	-	-	-	-	-	-
CC1=C(C(=O)OCc2ccccc2)C(/C=C/c2ccccc2)NC(=S)N1 (stereo not drawn)	-	-	-	-	-	-
COc1ccccc1NC(=O)CN(C)S(=O)(=O)c1cc(C)ccc1OC	-	-	-	-	-	16552
N#CC(C#N)=NNc1ccc(-n2ccc(C(F)(F)F)n2)cc1	.	.	59	-	.	.
C[C@H]1CN([C@@H](C)CO)C(=O)CCCn2cc(nn2)CO[C@@H]1CN(C)C(=O)Cc1ccccc1	-	-	.	-	-	-
CCOc1ccccc1NC(=O)N1CCC(c2nc3ccccc3[nH]2)CC1	-	?	-	-	-	21924
COc1ccc(S(=O)(=O)Oc2ccc3c(c2)O/C(=C\c2cccnc2)C3=O)cc1	-	?	-	-	-	23126
COc1ccc(OC)c(-c2csc3nnc(SCC(=O)Nc4ccc(NC(C)=O)cc4)n23)c1	-	-	-	-	-	20934
CCOc1ccc(NS(=O)(=O)c2cccs2)cc1S(=O)(=O)N1CCCC1	-	-	.	-	-	-
CC1(Cc2cccc(C#N)c2)C(=O)Nc2c(Cl)cccc21 (stereo not drawn)	-	-	.	-	-	-
CC(=O)Nc1cc(-c2ccccc2)cn2c(-c3cccc(C(C)=O)c3)cnc12	-	-	.	-	-	-
CCc1ccc(/C=C2/SC(=S)N(CCC(=O)Nc3cccnc3)C2=O)cc1	-	-	102	-	-	?
O=C(CN1CCOCC1)Nc1ncc(Cc2ccccc2Cl)s1	-	-	-	-	-	-
COCC(=O)NCc1ccc2c(c1)OCO2	-	-	-	-	-	22350
COC(=O)[C@]1(Sc2ccc(C)cc2)CC(=O)N[C@@H]1c1ccccc1	-	-	.	.	-	-
Cc1nc2c(OCc3ccc(C#N)cc3)cccn2c1N(C)C(=O)CCC1CCCC1	-	-	.	-	-	-
S=c1nc(-c2ccccc2)[nH]n1-c1ccccc1	-	-	-	-	-	25268
CCOc1cccc(=O)c2c(C)n(Cc3ccccc3)c(C)c12	-	-	-	-	-	-
C[C@H](CO)N1C[C@H](C)[C@H](CN(C)Cc2cncnc2)Oc2ncc(C#CC3(O)CCCC3)cc2C1=O	-	-	.	-	-	-
CSCC[C@H](NC(=O)OC(C)(C)C)C(=O)N1CCC(C(=O)N[C@@H](C)C(=O)O)CC1	-	?	-	-	-	20586
C=CCn1c(=O)c2c(nc3n2CCN3c2cccc(Cl)c2C)n(C)c1=O	-	-	-	-	-	16780
CCNC(=O)n1nccc1C(C)Oc1ccccc1 (stereo not drawn)	-	-	-	-	-	21929
